Screens as filed in PubChem.
GRIN3A LBD mod – modulators (binders) of human NR3A ligand-binding domain; NR3A LBD differential scanning fluorimetry, Tm shift; 0% = protein alone, 100% = glycine-bound protein; Tm shift relative to glycine control, % at 25 µM; hit rate 2.5% among 340,000; AID 1259313;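 active = melting temperature shift of at least 10% of the positive control shift, at one fixed dose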
Beta cell apopt – beta cell apoptosis inhibition; protection from apoptosis, % (no concentration beside the values); AID 435005; hit rate 0.8% among 300,000; INS-1E cytokine-induced death, ATP luminescence, 48 h; percent of positive-control rescue, neutral wells zero;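 active = Every replicate reaches about 75%, or at least half do and their mean reaches it too, limit read from the data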;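 note: higher means more ATP so stronger rescue from cytokine killing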
SKKanGAS inh – SKKanGAS growth inhibition; S. pyogenes SKKanGAS, kanamycin growth, BacTiter-Glo, 6 h; inhibition, % at 7.5 µM; hit rate 1.3% among 300,000;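 active = mean replicate score, as percent of positive control median, at least 50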;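 note: strain carries kanamycin resistance gene driven by streptokinase promoter and grows in 40 µg/ml kanamycin; loss of luminescence reflects streptokinase promoter inhibition or plain growth inhibition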
Mdm2 MdmX PPI – disrupts the human Mdm2-MdmX interaction; O15151+Q00987; SaOS-2 split-luciferase Mdm2/MdmX complementation, luminescence; inhibition, % at 8 µM; hit rate 3% among 330,000; AID 485346;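 active = inhibition of at least 50% at 8 µM in the primary screen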
Target sequence (O15151 whole entry, looked up): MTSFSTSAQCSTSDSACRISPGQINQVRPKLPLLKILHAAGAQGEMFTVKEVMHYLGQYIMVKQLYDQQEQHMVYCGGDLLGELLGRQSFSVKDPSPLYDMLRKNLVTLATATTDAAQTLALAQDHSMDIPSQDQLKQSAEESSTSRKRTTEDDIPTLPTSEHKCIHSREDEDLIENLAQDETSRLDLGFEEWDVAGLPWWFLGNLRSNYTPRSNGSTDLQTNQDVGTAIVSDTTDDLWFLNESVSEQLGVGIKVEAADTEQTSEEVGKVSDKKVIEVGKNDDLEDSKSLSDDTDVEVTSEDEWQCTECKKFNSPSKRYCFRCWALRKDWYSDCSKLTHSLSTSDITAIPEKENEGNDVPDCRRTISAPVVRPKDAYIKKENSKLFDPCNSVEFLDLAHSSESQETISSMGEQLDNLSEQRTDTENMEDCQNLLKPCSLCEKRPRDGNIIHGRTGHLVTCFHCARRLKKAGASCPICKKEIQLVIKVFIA
Target sequence (Q00987 whole entry, looked up): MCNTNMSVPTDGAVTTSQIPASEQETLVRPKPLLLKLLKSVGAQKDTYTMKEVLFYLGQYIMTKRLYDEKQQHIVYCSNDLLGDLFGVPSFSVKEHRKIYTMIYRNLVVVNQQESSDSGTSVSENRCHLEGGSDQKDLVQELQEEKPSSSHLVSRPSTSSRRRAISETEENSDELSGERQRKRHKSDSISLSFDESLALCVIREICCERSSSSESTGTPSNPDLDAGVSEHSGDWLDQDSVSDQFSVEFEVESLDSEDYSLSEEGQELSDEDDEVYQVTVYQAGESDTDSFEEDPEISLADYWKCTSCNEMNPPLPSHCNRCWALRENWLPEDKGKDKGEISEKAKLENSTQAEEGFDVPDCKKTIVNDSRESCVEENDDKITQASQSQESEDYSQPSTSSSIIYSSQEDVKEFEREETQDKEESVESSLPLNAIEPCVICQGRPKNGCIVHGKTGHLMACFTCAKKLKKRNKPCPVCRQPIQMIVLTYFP
CSC inhib – cancer stem cell inhibition | cancer stem cell-like cells viability, luminescence | inhibition, % at 7.5 µM | hit rate 1.1% among 300,000 | AID 2717; in the data active = inhibition above about 75%; tested in HMLE shEcad cells
MPTP block – inhibitors of mitochondrial permeability transition pore | inhibition, % at 10 µM | isolated mouse mitochondria, Ca2+ swelling absorbance, 30 min | hit rate 1.4% among 360,000;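 active = inhibition of 50% or more, scaled per plate between neutral and stimulator controls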
Hits are given with their value; – = inactive; · = no result given. In the library only some 6.9% were active in any assay of this set; here they are far more common.

SMILES | GRIN3A LBD mod | Beta cell apopt | SKKanGAS inh | Mdm2 MdmX PPI | CSC inhib | MPTP block
Cc1ccc(N=Nc2c(N)nn3c(C)cc(C)nc23)cc1 | – | – | – | – | · | –
Fc1cc(F)c2nc(Nc3nc4cc5c(cc4s3)OCO5)sc2c1 | 16 | – | – | · | – | –
COc1ccc(O)c(-c2cc(-c3ccccc3Cl)[nH]n2)c1 | – | · | 59 | – | · | –
CN1C(=O)/C(=C/c2cccc(Cl)c2)Sc2ccc(C(=O)NCc3cccnc3)cc21 | – | – | – | – | 96 | –
O=C(NCC1CCCO1)c1cccc(S(=O)(=O)Nc2ccc(SC(F)F)cc2)c1 (configuration not stated) | – | – | · | – | · | –
CC(C)N1CCN(Cc2ccc(-c3ccccc3)cc2)CC1CCO (configuration not stated) | – | · | – | – | – | –
Cc1cccc2sc(NNC(=O)c3ccc(S(=O)(=O)N4CCCC(C)C4)cc3)nc12 (configuration not stated) | – | 102 | 91 | · | 128 | –
CC(C)[C@H](NC(=O)c1ccc(Br)cc1)C(=O)NC1CCCCC1 | – | · | · | – | · | –
CC(=O)N[C@@H](Cc1c[nH]c2ccccc12)C(=O)NC1CC1 | – | – | – | – | – | –
Cc1ccc(C(=O)NNC(=O)CSc2n[nH]c(-c3cccnc3)n2)cc1 | – | – | – | – | – | –
OC[C@@H]1[C@@H](c2ccccc2)C(c2cccc(Cl)c2)=NN1c1ccccc1 | 26 | · | · | – | · | –
O=C1C=C(c2ccc3c(c2)OCCO3)C[C@@H](c2ccc(F)cc2)C1 | – | – | · | – | – | –
CCN(CC)S(=O)(=O)c1ccc(N/N=C/c2cccnc2)nc1 | – | – | – | – | – | –
CC1(C)CN(c2ccccc2)N(C(=O)c2ccc(F)cc2)C1=O | – | – | – | – | 91.7 | –
CC1CN(C(=O)Nc2ccc(Br)cc2Cl)CC(C)O1 (configuration not stated) | – | – | – | – | – | –
CCOC(=O)/C(C(=O)Nc1ccccc1Br)=C1/NC(C)(C)Cc2ccccc21 | 13 | – | – | – | – | –
COc1cc(/C=C/C(=O)OCC(=O)c2c(N)n(C)c(=O)n(C)c2=O)ccc1O | – | – | 58 | – | – | –
Cc1cc(N2CCN(c3ccc(C(F)(F)F)cc3[N+](=O)[O-])CC2)c2ccccc2n1 | – | – | – | – | 97 | –
CC(=O)Nc1cc(NC(C)=O)cc(C(=O)OC(C)C(=O)Nc2ccc(S(=O)(=O)N3CCCC3)cc2)c1 (configuration not stated) | – | – | – | – | – | –
CC(=O)c1cccc(NS(=O)(=O)c2ccc(N/C=C\C(=O)c3ccc(F)cc3)cc2)c1 | – | 98 | – | – | – | –
CCCN1C(=O)/C(=C\C=C2\N(CC)c3ccccc3C2(C)C)SC1=S | – | · | – | · | · | –
C=CCn1c(SCC(=O)NC2CC2)nc2sc(CC)cc2c1=O | – | – | – | – | – | –
CCCN(CC(=O)Nc1ccccc1OC)C(=O)Cc1ccc2c(c1)CCC2 | – | – | · | – | · | –
CN1CCN(C2CN(Cc3cn(Cc4ccc(C(F)(F)F)cc4)nn3)S(=O)(=O)C2)CC1 (configuration not stated) | · | · | · | · | · | –
Nc1ccc2c(c1)C(=O)c1cc([N+](=O)[O-])ccc1-2 | 25 | · | · | · | · | –
SMILES | GRIN3A LBD mod | Beta cell apopt | SKKanGAS inh | Mdm2 MdmX PPI | CSC inhib | MPTP block
Cc1cccc(N(C)C(=O)CCS(=O)(=O)c2cc3c(cc2Cl)NC(=O)CO3)c1 | – | – | – | – | – | –
Cc1ccc(NC(=O)COC(=O)C2CCN(c3ccc(C(F)(F)F)cn3)CC2)cc1C | 11.9 | – | – | – | – | –
Cn1nc([N+](=O)[O-])nc1Sc1cccc2cccnc12 | – | 94 | – | – | – | –
CNC(=O)NC(=O)C(C)OC(=O)c1c2c(nc3ccccc13)/C(=C/c1cccs1)CC2 (configuration not stated) | – | – | – | – | 94 | –
CCOC(=O)c1sc(NC(=O)c2c(CC)noc2C)nc1C | 19 | – | · | – | · | –
CCN(CC)c1nc(SCCOC(=O)Nc2ccccc2)nc(N(CC)CC)n1 | – | – | – | – | 81 | –
CCN(c1ccc(OC)cc1)S(=O)(=O)N1CCCC(C(=O)NC(C)c2ccccc2)C1 (configuration not stated) | · | · | · | · | · | –
Cc1nc(C(=O)N2CCOCC2)sc1C1(C)CC(c2ccccc2)=NO1 (configuration not stated) | 14.3 | – | – | – | – | –
Nc1ccc(C(=O)N/N=C/c2ccc(N3CCOCC3)s2)cc1 | 11 | – | · | – | – | –
Oc1ccccc1-c1cc(-c2ccccc2)n[nH]1 | – | – | · | – | · | –
CCN1CCN(Cc2ccc(NC(=O)c3ccc(C)c(NC(=O)c4csc(-c5ccncc5)n4)c3)cc2C(F)(F)F)CC1 | – | – | – | – | – | –
CCOc1ccc(C(c2c(NC(=O)c3ccccc3)sc(C)c2C)N2CCN(CCO)CC2)cc1 (configuration not stated) | – | – | – | – | – | –
CCCOC(=O)c1ccc(NC(=O)/C=C/c2cccs2)cc1 | 28 | – | – | – | – | –
CCN(CC)C(=O)[C@H]1C[C@H](CC(=O)NCC23CC4CC(CC(C4)C2)C3)C(=O)N2CCc3c([nH]c4ccc(Cl)cc34)[C@]12C | – | · | · | – | · | –
CC(=O)c1ccc(NC(=O)CSc2nnc(NC(=O)C3CC3)s2)cc1 | 24.9 | – | – | – | – | –
CNC(=O)c1nc(C)c(C2(C)CC(c3ccccc3)=NO2)s1 (configuration not stated) | – | – | – | – | – | –
Cc1ccc(C)c(N2CCN(c3ccncc3N)CC2)c1 | – | – | – | – | – | –
CCc1ccc(OCC(=O)NC(NC(=S)Nc2ccc(C)cc2C)C(Cl)(Cl)Cl)cc1 (configuration not stated) | – | 95 | 68 | – | – | –
O=[N+]([O-])c1cccc(-c2ccc(/C=N/NC(=S)Nc3cccc(F)c3)o2)c1 | 28 | – | – | – | – | –
CCn1c2ccccc2c2c3ncc4cccn4c3ccc21 | – | – | – | – | – | –
Clc1ccc2[nH]c3c(c2c1)CCc1cn[nH]c1-3 | 18 | – | – | – | – | –
COc1ccc(-c2ccc(C(=O)Nc3cccc(C(F)(F)F)c3)c3occc23)c(C)c1 | · | · | · | · | · | –
NS(=O)(=O)c1cccc(Nc2nc3ccccc3nc2NS(=O)(=O)c2ccc(Cl)cc2)c1 | 28 | – | · | – | – | –
O=C(Nc1nc(-c2ccccn2)cs1)C1CC1 | – | – | 51 | – | – | –
O=C(NCc1ccco1)c1ccc2sc([C@@H]3O[C@H](CO)[C@@H](O)[C@H]3O)nc2c1 | · | · | · | · | · | –
Cc1sc(NC(=O)Cc2ccc3c(c2)OCO3)nc1-c1ccc2c(c1)CCN2C(=O)c1ccc(F)cc1 | – | – | – | – | – | –
Fc1ccc(-c2ccc(Nc3cccc(F)c3)nn2)cc1 | 30 | – | – | – | – | –
Cc1csc(=O)n1CCC(=O)OCC(=O)NCc1ccc(F)cc1 | – | · | – | – | – | –
